This note sets out measurements from PubChem BioAssay.

Structures are written as SMILES. Inconclusive results are not listed. Calls of active or inactive are those of the source.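 Rule for the calls, unless noted: active = inhibition above the screen-wide mean plus 3 SD, about 51%; inactive = the rest.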

Assay [1] can be described thus: rapamycin-like changes in RPL19A-GFP expression – cell-based, S. cerevisiae, multiplex flow cytometry, primary screen (AID 1862; in the data active = percent of DMSO control GFP below about 86%;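 note: lower values mimic rapamycin by blocking the RPL19A rise seen in DMSO cells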). Particulars: S. cerevisiae RPL19A-GFP strain, flow cytometry fluorescence, 3 h; at 10 µM; stronger effect = lower value.
Assay [2] in a line: TOR pathway GLN3 branch reporter MEP2-GFP changes – S. cerevisiae, multiplex flow cytometry, primary screen (AID 1867;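 active = GFP response, as percent of the DMSO control, above the screen-wide mean plus 3 SD, about 139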;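 note: median GFP channel fluorescence of barcode-gated MEP2-GFP cells measured by flow cytometry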). Particulars: S. cerevisiae MEP2-GFP strain, 3 h, at 10 µM, stronger effect = higher value, 100% means same as DMSO wells.
A short description of assay [3]: TOR pathway RTG branch CIT2 reporter changes – S. cerevisiae, GFP fusion, multiplex flow cytometry, primary screen (AID 1870;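 active = percent response above a set limit, the screen-wide mean plus 3 SD, cut at about 130% in these data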;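 note: barcoded CIT2-GFP strain pooled with four other GFP strains with rapamycin as positive control; median GFP fluorescence per well over plate mean of DMSO wells so 100% = DMSO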). Particulars: S. cerevisiae CIT2-GFP expression, 3 h, at 10 µM, stronger effect = higher value.
Assay [4] is described as follows: TOR pathway LAP4-GFP level changes – S. cerevisiae, multiplex flow cytometry, primary screen (AID 1873;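 active = GFP signal, as percent of the solvent control, above the screen mean plus 3 SD, about 149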). Particulars: S. cerevisiae LAP4-GFP expression, 3 h, at 10 µM, stronger effect = higher value.
A short description of assay [5]: yeast AGP1-GFP level changes, GLN3 branch – cell-based, multiplex flow cytometry, S. cerevisiae, primary screen (AID 1887;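 active = GFP signal above the screen-wide mean plus 3 SD, that is over about 124.5% of the solvent control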;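 note: AGP1-GFP fusion strain of S. cerevisiae within a five-strain barcoded multiplex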). The following applies: 3 h, at 10 µM, stronger effect = higher value.
A short description of assay [6]: reduced mouse 2C T cell binding to pMHC/ICAM-1 vesicles – MLPCN validation set, flow cytometry, LFA-1/ICAM-1 modulator project, pilot screen (AID 2523;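 active = response below a set limit, under 55% cells CD8-positive and vesicle-bound, and CD8 cells' 90th-percentile brightness under 279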;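 for vesicle binding response: mean PE anti-B7-1 fluorescence of CD8+ cells relative to row control; 100% = QL9-loaded vesicles with DMSO vehicle in the same plate row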). The following applies: 2C mouse CD8+ T cells, at 7 µM, stronger effect = lower value; double positive events: measured here: CD8+/vesicle+ event percentage.
Assay [7] deals with Integrin beta-1 (Homo sapiens) + Integrin alpha-4 (Homo sapiens) (UniProt P13612+P05556). As to the kind of experiment: alpha4beta1 integrin LIBS antibody binding reduction – U937 cells, HUTS-21 mAb, flow cytometry, validation set, VLA-4 allosteric modulator project, pilot screen (AID 2674;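 active = inhibition above 50%, about 3 SD of the validation set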;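 note: antibody binding induced by the VLA-4 ligand LDV present at three times its Kd; 0% = LDV ligand with antibody and no compound and 100% = antibody without LDV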). The following applies: HUTS-21 LIBS mAb binding, at 6.7 µM, stronger effect = higher value, binding induced by LDV ligand.
Integrin beta-1 (Homo sapiens) + Integrin alpha-4 (Homo sapiens), sequence (P05556 whole entry, looked up): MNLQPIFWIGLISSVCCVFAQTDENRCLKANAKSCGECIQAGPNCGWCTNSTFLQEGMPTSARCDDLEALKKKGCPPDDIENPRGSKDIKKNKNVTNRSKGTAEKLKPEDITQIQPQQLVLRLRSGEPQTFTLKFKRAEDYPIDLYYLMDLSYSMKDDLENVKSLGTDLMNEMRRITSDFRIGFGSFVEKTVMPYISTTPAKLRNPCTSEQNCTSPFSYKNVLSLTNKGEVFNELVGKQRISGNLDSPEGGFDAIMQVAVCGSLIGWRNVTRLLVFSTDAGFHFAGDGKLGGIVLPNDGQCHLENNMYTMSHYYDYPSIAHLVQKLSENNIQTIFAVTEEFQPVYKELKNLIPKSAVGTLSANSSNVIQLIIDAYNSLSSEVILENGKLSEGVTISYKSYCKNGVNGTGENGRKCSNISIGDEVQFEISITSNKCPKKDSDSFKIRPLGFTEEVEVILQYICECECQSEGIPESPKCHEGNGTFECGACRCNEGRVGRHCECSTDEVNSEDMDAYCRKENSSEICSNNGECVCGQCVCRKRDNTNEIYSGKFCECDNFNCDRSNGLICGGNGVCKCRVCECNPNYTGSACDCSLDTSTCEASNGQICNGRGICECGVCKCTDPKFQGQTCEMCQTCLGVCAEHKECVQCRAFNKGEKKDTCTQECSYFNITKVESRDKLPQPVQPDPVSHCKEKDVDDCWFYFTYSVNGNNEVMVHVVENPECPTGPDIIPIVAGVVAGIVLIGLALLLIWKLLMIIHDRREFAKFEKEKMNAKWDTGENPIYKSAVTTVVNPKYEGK
Integrin beta-1 (Homo sapiens) + Integrin alpha-4 (Homo sapiens), sequence (P13612 whole entry, looked up): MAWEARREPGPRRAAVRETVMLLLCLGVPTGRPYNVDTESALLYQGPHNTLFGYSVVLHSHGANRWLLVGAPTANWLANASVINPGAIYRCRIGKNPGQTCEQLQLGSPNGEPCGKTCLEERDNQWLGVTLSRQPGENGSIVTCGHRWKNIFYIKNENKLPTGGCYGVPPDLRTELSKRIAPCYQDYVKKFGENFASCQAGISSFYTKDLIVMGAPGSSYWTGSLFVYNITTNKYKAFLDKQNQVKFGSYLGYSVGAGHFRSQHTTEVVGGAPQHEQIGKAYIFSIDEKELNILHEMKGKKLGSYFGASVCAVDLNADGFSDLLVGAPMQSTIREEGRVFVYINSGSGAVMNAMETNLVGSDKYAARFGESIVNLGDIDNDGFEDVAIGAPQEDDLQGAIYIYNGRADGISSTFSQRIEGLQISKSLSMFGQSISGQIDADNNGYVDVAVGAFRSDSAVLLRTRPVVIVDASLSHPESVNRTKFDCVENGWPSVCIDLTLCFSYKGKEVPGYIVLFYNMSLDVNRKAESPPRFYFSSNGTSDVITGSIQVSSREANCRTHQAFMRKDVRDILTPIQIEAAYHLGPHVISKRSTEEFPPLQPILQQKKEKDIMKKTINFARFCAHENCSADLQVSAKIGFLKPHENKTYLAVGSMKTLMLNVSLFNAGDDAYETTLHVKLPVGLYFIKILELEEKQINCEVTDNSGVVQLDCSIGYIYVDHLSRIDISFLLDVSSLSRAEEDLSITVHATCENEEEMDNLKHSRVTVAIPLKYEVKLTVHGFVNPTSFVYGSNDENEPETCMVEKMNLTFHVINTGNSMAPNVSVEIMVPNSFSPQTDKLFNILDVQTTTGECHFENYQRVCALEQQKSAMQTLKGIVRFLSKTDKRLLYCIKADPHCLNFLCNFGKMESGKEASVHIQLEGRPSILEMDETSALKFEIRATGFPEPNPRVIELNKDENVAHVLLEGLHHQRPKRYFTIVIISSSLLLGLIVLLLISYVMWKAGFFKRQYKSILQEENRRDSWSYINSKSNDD

Assay [8] can be described thus: calorie-restriction mimetic ROS inhibitors, yeast – validation compound set, pilot screen (AID 2706;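 active = superoxide response below 65% of plate, a cut near 3 SD across the whole screen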;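 note: yeast exposed to compound for one week at 30 degrees C before staining; 100% = mean of all compound wells on the same plate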). The following applies: S. cerevisiae aging, superoxide DHE fluorescence; at 10 µM, stronger effect = lower value.
Assay [9] deals with Beta-adrenergic receptor kinase 1 (Homo sapiens) (UniProt P25098). As to the kind of experiment: GRK2 binders displacing RNA aptamer, biochemical, validation, human GRK2, bead flow cytometry (AID 488806;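 active = aptamer binding inhibition above 30%, about 3 SD of noise from non-fluorescent compounds; inactive = inhibition at or below 30%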). Particulars: bead-bound GRK2, FAM-aptamer displacement, at 10 µM, stronger effect = higher value.
Beta-adrenergic receptor kinase 1 (Homo sapiens), sequence (P25098 whole entry, looked up): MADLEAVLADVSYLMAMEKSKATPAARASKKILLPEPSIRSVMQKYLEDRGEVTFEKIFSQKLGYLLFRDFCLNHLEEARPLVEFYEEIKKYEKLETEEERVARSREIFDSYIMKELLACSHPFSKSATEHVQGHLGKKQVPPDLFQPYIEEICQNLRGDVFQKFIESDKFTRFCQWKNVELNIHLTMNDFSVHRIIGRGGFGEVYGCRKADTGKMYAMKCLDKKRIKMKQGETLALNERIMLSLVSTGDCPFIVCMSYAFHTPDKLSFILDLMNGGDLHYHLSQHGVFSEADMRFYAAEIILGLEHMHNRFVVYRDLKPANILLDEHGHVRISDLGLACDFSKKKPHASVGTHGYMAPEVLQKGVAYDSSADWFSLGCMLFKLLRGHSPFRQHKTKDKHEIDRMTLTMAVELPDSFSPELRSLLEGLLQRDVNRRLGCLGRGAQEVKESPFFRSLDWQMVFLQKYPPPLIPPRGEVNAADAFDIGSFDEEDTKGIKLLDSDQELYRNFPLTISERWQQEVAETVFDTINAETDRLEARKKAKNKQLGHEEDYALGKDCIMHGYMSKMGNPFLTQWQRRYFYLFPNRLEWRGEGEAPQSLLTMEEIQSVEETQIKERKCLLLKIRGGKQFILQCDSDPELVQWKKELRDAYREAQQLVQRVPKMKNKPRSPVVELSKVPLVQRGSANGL
The target in assay [10] is AP-2 complex subunit beta (Homo sapiens) (UniProt P63010). As to the kind of experiment: beta-arrestin/AP2 interaction blockers – biochemical, validation set, GST-AP2 beads, flow cytometry, pilot screen (AID 504541;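 active = inhibition above 54%, about 3 SD of non-fluorescent compounds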;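 note: AP2 carries R879A mutation and is captured from E. coli lysate; bead-bound FITC arrestin peptide fluorescence measuring arrestin peptide binding to AP2; 0% = DMSO wells and 100% = excess unlabeled arrestin peptide control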). The following applies: FITC arrestin peptide, at 10 µM, stronger effect = higher value, AP2 beta2 appendage fragment, R879A mutant.
AP-2 complex subunit beta (Homo sapiens), sequence (P63010 whole entry, looked up, the tested form may be a part, one chain of several): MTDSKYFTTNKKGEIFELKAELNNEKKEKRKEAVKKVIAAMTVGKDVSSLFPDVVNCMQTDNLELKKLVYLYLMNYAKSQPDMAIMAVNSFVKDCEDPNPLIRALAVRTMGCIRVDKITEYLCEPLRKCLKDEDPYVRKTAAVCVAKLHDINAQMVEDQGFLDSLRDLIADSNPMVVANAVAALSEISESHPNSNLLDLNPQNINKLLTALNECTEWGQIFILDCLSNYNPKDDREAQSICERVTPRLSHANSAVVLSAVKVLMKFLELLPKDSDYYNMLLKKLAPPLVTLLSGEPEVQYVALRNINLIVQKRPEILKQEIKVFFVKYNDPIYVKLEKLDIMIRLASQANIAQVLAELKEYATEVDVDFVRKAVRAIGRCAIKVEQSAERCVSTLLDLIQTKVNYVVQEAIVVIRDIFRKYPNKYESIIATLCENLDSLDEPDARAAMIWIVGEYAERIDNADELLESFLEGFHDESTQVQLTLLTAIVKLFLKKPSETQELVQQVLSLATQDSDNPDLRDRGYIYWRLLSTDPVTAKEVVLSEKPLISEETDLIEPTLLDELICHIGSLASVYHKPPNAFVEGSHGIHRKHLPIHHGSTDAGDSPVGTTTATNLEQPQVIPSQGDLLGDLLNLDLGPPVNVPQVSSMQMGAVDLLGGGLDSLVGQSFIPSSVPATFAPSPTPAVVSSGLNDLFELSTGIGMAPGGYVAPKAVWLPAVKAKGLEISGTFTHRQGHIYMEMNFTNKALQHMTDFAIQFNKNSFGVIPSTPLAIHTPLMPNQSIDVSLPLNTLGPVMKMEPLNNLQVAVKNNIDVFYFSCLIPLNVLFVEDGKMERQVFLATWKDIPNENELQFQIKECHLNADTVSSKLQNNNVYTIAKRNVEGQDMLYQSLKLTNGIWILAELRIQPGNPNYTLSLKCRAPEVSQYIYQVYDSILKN
Assay [11] can be described thus: cytosolic pH regulators acting via V-ATPase – S. cerevisiae, pHLuorin, HTS validation (AID 504600; in the data active = response above about 15%;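 note: plate controls were DMSO for no effect and reference compound for full effect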). The following applies: V-ATPase proton transport, at 10 µM, stronger effect = higher value.
Assay [12] concerns anti-desmoglein-3 scFv antibody binding to human DSG3. As to the kind of experiment: blockers of pathogenic pemphigus antibody–desmoglein-3 binding – biochemical, validation compound set, bead-based, flow cytometry, pilot screen (AID 588368;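 active = binding below the plate cutoff, the plate median minus 3 SD, with a reading above zero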;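 note: signal is the median channel fluorescence of bead-bound GFP antibody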). The following applies: Protein G beads, DSG3-Fc, scFv-GFP binding, at 10 µM, stronger effect = lower value.
The nature of assay [13]: Nile Red efflux blockade in pump-expressing yeast – validation compound set, multiplex, phenotypic, pilot screen (AID 588506;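 active = efflux inhibition above 0.42, the validation set average plus 4 SD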;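 note: Nile Red retained in cells so higher fluorescence means more efflux inhibition; 0 = negative control wells and 1 = enniatin B 25 µM full block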). The following applies: S. cerevisiae pump-expressing triplex, Nile Red efflux flow cytometry; at 10 µM; stronger effect = higher value; the pumps come from Candida albicans.
Assay [14] deals with ATP-binding cassette sub-family B member 6 (Homo sapiens) (UniProt Q9NP58). As to the kind of experiment: blockers of ABCB6-driven porphyrin uptake – K562-ABCB6 cells, flow cytometry, validation set, pilot screen (AID 588550).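 Note: 0% = DMSO wells and 100% = benzethonium chloride 70 µM positive control.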 Particulars: K562-ABCB6 porphyrin accumulation, 1 h, at 10 µM, stronger effect = higher value.
ATP-binding cassette sub-family B member 6 (Homo sapiens), sequence (Q9NP58 whole entry, looked up): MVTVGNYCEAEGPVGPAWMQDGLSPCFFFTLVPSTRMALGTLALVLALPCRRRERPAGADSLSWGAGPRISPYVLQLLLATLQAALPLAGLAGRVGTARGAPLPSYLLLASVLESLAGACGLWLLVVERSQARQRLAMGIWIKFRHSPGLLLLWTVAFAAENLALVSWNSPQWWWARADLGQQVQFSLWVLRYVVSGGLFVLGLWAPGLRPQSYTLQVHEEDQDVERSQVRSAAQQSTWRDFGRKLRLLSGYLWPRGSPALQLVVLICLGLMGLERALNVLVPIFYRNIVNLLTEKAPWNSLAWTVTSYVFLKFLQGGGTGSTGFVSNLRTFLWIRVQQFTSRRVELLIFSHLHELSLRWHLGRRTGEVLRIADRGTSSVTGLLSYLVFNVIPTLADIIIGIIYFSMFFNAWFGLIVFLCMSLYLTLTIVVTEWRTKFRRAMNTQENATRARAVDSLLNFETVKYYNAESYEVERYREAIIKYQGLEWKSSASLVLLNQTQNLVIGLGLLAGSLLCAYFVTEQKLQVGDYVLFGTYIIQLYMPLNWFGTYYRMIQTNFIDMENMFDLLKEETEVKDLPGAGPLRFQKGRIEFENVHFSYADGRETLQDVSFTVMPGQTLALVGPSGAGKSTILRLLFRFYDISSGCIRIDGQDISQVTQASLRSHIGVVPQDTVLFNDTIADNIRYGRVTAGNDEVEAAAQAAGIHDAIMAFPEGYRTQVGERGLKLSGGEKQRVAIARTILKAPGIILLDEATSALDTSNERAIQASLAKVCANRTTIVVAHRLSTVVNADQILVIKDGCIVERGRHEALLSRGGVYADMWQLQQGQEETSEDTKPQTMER
Assay [15] is described as follows: AML differentiation inducers, ER-HoxA9 marrow cells – cell-based, GFP/MAC1 double positive, flow cytometry, validation set, primary screen (AID 588685;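 active = differentiation response of at least 50%, scaled between solvent and reference control, from cells with both markers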;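 note: compound exposure lasts four days before antibody staining and flow analysis; 0% = DMSO wells and 100% = 5 µM fulvestrant positive control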). Particulars: stronger effect = higher value, normalized: vehicle 0, fulvestrant 100.

Regarding `CC1=CC(C)(C)N2C(=O)C3(NCCc4c3[nH]c3ccccc43)c3cc(C)cc1c32` (stereo not given), the percent of DMSO control GFP in assay [1] is 103% (inactive). Also, the GFP response vs DMSO in assay [2] is 98.9% (inactive); in [4] it was 82.3% (inactive). The percent response of DMSO control in assay [3] is 99.8% (inactive). In addition, the GFP response, % of DMSO in assay [5] was 93.6% (inactive). The double positive events in assay [6] is 63%. For the same compound, the vesicle binding response in [6] is 162% (inactive). Besides, the inhibition is 22.1% (inactive) in assay [7], -4.18% (inactive) in assay [10] and 4% (inactive) in assay [14]. The superoxide response (% of plate) in assay [8] is 97.3% (inactive). Further, the aptamer binding inhibition in [9] was -3% (inactive). Besides, the response in assay [11] was 3.88% (inactive). The binding (% of control) in assay [12] is 104% (inactive). The efflux inhibition (fraction of control) in [13] was 0.41 (inactive). Moreover, in assay [15], the differentiation response is -5.05% (inactive).
For the compound `C#C[C@]1(O)CC[C@H]2[C@@H]3CCC4=C(CCC(=O)C4)[C@H]3CC[C@@]21C`, the percent of DMSO control GFP in assay [1] was 97.1% (inactive). The GFP response vs DMSO in assay [2] was 92.8% (inactive); in assay [4], 129% (inactive). The percent response of DMSO control in assay [3] is 94.9% (inactive). For the same compound, the GFP response, % of DMSO in assay [5] was 98.7% (inactive). Moreover, the double positive events in [6] was 55.6%. Also, the vesicle binding response in assay [6] was 188% (inactive). Moreover, the figures for the inhibition in [7], in assay [10] and in assay [14] were 2.56% (inactive), 1.1% (inactive) and 7% (inactive), respectively. The superoxide response (% of plate) in assay [8] was 95.1% (inactive). Also, in assay [9], the aptamer binding inhibition was 2% (inactive). In addition, in [11], the response is 5.28% (inactive). Further, the binding (% of control) in assay [12] is 102% (inactive). Also, in [13], the efflux inhibition (fraction of control) was -0.2 (inactive). In [15], the differentiation response was -0.2% (inactive).
Regarding `Cc1ccc(-n2ncc3c(Nc4cccc(C(=O)O)c4)ncnc32)cc1`, the percent of DMSO control GFP in [1] was 100% (inactive). Moreover, the GFP response vs DMSO in assay [2] was 102% (inactive); in assay [4], 105% (inactive). Besides, the percent response of DMSO control in [3] was 93% (inactive). Moreover, the GFP response, % of DMSO in assay [5] was 93.9% (inactive). In assay [6], this compound yielded a double positive events of 66.3%. Besides, in assay [6], the vesicle binding response was 217% (inactive). Further, the inhibition is -5.84% (inactive) in assay [7], -0.33% (inactive) in [10] and 5% (inactive) in assay [14]. In addition, in assay [8], the superoxide response (% of plate) is 105% (inactive). Besides, the aptamer binding inhibition in [9] is -2% (inactive). Also, the response in assay [11] is -4.83% (inactive). For the same compound, the binding (% of control) in assay [12] was 101% (inactive). Moreover, in assay [13], the efflux inhibition (fraction of control) is 0.1 (inactive). Further, the differentiation response in [15] was 74.1% (active).
In the case of `O=C(NNC(=O)c1cccs1)c1ccco1`, the percent of DMSO control GFP in assay [1] was 104% (inactive). Besides, the results for the GFP response vs DMSO in assay [2] and in assay [4] were 104% (inactive) and 111% (inactive), respectively. Also, the percent response of DMSO control in [3] is 111% (inactive). Also, the GFP response, % of DMSO in [5] is 111% (inactive). Also, the double positive events in assay [6] worked out at 56.8%. Besides, the vesicle binding response in assay [6] is 159% (inactive). The inhibition in [7] is -3.04% (inactive); in assay [10], -10.8% (inactive); in [14], 16% (inactive). Also, the superoxide response (% of plate) in assay [8] is 95.2% (inactive). The aptamer binding inhibition in assay [9] is 1% (inactive). For the same compound, the response in [11] is 8.92% (inactive). The binding (% of control) in [12] is 102% (inactive). Moreover, the efflux inhibition (fraction of control) in assay [13] is -0.05 (inactive). Also, in [15], the differentiation response is 1.41% (inactive).
Turning to `Cc1cc(-c2nn(-c3ccccc3F)cc2CN2CCC(O)CC2)c(C)s1`, in assay [1], the percent of DMSO control GFP is 102% (inactive). For the same compound, the results for the GFP response vs DMSO in assay [2] and in [4] were 98.9% (inactive) and 93.3% (inactive), respectively. Besides, the percent response of DMSO control in assay [3] was 104% (inactive). The GFP response, % of DMSO in assay [5] is 95.5% (inactive). Besides, in assay [6], the double positive events is 47.2%. For the same compound, in assay [6], the vesicle binding response was 132% (inactive). Moreover, the inhibition in [7] was -7.7% (inactive); in assay [10] it was -9.39% (inactive); in assay [14], 10% (inactive). In addition, the superoxide response (% of plate) in assay [8] was 93.1% (inactive). Further, the aptamer binding inhibition in assay [9] was 4% (inactive). Also, in assay [11], the response was 0.7% (inactive). Besides, in assay [12], the binding (% of control) was 98.3% (inactive). Besides, the efflux inhibition (fraction of control) in [13] was -0.35 (inactive). For the same compound, the differentiation response in [15] is -30.9% (inactive).
